# Activity calls are given as the source filed them.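 Rule for the calls, unless noted: active = mean inhibition above 46.5%, the solvent-only control mean plus 3 SD; inactive = the rest.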
# Experiments:
# [1] = system: transactivating tegument protein VP16 (Human herpesvirus 1); experiment: compounds suppressing VP16-driven luciferase signal – cell-based, luminescence, single concentration, counter-screen for SRC2 inhibitor project (AID 652007; in the data active = inhibition above about 36%); details: cell-based VP16 transactivation luciferase reporter, at 8.9 µM, stronger effect = higher value
# [2] = molecular target: Nuclear receptor coactivator 2 (Homo sapiens) (UniProt Q15596); experiment: inhibition of GAL4-SRC2 driven luciferase expression – cell-based, luminescence, HEK293, triplicate, confirmation (AID 652008); details: HEK293 GAL4-SRC2 luciferase reporter, at 8.9 µM, stronger effect = higher value;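 note: 0% = DMSO-treated cells and 100% = Gossypol at 36 µM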
# Chain of Nuclear receptor coactivator 2 (Homo sapiens) (Q15596 whole entry, looked up, the tested form may be a part): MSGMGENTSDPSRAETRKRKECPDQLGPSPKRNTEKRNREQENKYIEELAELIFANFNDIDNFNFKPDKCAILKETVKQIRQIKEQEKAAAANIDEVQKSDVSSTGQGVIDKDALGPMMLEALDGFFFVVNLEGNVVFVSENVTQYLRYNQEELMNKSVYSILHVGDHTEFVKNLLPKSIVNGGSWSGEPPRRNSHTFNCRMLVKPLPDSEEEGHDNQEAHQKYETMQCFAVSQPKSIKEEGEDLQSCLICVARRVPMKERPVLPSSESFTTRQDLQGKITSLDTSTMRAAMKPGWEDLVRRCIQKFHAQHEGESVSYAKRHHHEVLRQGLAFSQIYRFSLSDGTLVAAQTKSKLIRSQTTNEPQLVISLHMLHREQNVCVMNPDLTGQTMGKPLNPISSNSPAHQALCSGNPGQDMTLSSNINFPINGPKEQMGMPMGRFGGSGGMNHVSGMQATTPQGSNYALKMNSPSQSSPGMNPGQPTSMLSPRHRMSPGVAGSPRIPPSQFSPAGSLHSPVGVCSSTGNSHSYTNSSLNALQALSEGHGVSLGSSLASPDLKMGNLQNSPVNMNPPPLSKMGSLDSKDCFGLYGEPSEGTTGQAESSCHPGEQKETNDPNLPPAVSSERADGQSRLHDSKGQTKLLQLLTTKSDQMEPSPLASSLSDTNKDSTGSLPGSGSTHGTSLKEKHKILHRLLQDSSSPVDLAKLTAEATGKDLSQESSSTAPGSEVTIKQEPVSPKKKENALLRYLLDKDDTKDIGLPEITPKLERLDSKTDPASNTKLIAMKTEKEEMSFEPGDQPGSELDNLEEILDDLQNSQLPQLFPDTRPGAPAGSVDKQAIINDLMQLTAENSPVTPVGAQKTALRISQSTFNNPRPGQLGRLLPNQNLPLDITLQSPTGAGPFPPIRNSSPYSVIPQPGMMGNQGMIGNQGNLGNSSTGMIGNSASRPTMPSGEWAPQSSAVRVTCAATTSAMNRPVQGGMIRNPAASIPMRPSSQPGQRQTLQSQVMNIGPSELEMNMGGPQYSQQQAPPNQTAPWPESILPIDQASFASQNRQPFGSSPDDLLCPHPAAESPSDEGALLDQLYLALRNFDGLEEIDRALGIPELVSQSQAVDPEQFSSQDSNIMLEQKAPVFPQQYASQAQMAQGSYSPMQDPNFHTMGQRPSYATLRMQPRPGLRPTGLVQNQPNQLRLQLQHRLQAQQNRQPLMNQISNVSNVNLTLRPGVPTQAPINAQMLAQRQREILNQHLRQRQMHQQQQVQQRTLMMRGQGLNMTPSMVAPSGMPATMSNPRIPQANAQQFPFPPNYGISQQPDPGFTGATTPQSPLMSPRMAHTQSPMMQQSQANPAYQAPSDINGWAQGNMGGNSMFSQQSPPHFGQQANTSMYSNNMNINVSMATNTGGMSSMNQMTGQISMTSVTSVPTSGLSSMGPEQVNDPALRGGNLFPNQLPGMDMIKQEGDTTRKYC
Compound,inhibition [1],inhibition [2]
OC[C@@H]1CN(Cc2ccc(-c3ccccc3)cc2)C[C@H](n2cnc3c(NCc4ccc(F)cc4)ncnc32)O1,20.8% (inactive),22.9% (inactive)
CC(=O)Nc1ccc(NC(=O)c2cc(=O)c3ccccc3o2)cc1,-12.5% (inactive),-8.33% (inactive)
Cc1nc([N+](=O)[O-])c(Br)n1Cc1ccccc1,3.69% (inactive),11.9% (inactive)
COc1ccc(CCNc2ncnc3cc(OC)c(OC)cc23)cc1OC,0.49% (inactive),16.4% (inactive)
COc1ccc(-n2nc3cc(C)c(N)c(Br)c3n2)cc1,-67.1% (inactive),-140% (inactive)
CCn1c(SCC(=O)c2ccc(-c3ccccc3)cc2)nnc1-c1ccc(C(C)(C)C)cc1,22.6% (inactive),31.3% (inactive)
CCCCCC(=O)N1CC2(CC(c3cccc(NC(=O)COc4ccc(Cl)cc4)c3)=NO2)C[C@@H]1C(N)=O (some centres undefined),-7.91% (inactive),-5.91% (inactive)
O=C1CSc2ccc(C(=O)Nc3cccc(S(=O)(=O)Nc4ccc(Br)cc4)c3)cc2N1,11.2% (inactive),25.2% (inactive)
CC[n+]1cccc(-c2nc3ccccc3s2)c1,9.34% (inactive),13% (inactive)
Cc1nnc(NC(=O)c2nc(S(=O)(=O)Cc3ccccc3)ncc2Cl)s1,1.66% (inactive),22.4% (inactive)
CCN1C=CC(=C2C(=O)c3ccccc3C2=O)C=C1,42.3% (active),58.6% (active)
COc1ccc(C(=O)O/N=C(\N)c2ccccn2)cc1,-70.2% (inactive),30% (inactive)
NC(=O)CC(NC(=O)c1ccc(Br)cc1)c1ccc(N2CCCCCC2)c([N+](=O)[O-])c1 (centres undefined),9.13% (inactive),23.3% (inactive)
c1cc(-c2nnc3n2N=C(c2ccc4c(c2)OCO4)CS3)ccn1,-3.48% (inactive),42.4% (inactive)
COc1ccccc1NC(=O)C(C)OC(=O)c1cc2ccccc2[nH]1 (centres undefined),15.9% (inactive),17.2% (inactive)
CC(NC(=O)CCc1nnc(-c2ccc(-c3ccccc3)cc2)o1)c1nc2ccccc2[nH]1 (centres undefined),15.2% (inactive),55.9% (active)

Compound,inhibition [1],inhibition [2]
CC(=O)Nc1ccc(Nc2nc(C)c([N+](=O)[O-])c(N(C)c3ccccc3)n2)cc1,32.4% (inactive),49.2% (active)
Cn1cnnc1SCC(=O)NC1CCCC1,-4.24% (inactive),-19.9% (inactive)
O=c1[nH][nH]c(-c2ccccc2O)c1C(C[N+](=O)[O-])c1ccc(Br)cc1 (centres undefined),24.3% (inactive),-0.61% (inactive)
O=c1[nH]nc(Sc2ncnc3sccc23)n1CCc1ccccc1,14.9% (inactive),47.5% (active)
COc1ccc(CNC(=O)C2CCCN(Cc3nc(-c4cccc(C)c4)oc3C)C2)cc1 (centres undefined),-10.5% (inactive),0.33% (inactive)
O=c1ccn(Cc2ccc(F)cc2)c2ccnc(C(F)(F)F)c12,14.8% (inactive),16.6% (inactive)
CC1=CC(C)(C)N(S(=O)(=O)c2ccc(C)cc2)c2ccc(C)cc21,0.6% (inactive),-5.7% (inactive)
COc1ccc(NC(=O)CSc2nnnn2C2CCCCC2)c(OC)c1,1.44% (inactive),14.6% (inactive)
CC(C)(C)n1nc2c(c1NC(=O)c1cc([N+](=O)[O-])ccc1Cl)CS(=O)(=O)C2,25.2% (inactive),47.5% (active)
COc1ccc(-n2c(SCC(=O)NN=Cc3c(O)ccc4ccccc34)nnc2-c2ccc(C(C)(C)C)cc2)cc1,-13% (inactive),30.7% (inactive)
O=C(O)CCSc1ncnc2sc(-c3ccccc3)cc12,67.7% (active),88.4% (active)
CCCc1cc(=O)n2nc(N3CCC(C(=O)N4CCN(c5cccc(OC)c5)CC4)CC3)sc2n1,-1.33% (inactive),17.2% (inactive)
CC(C)[C@H](NC(=O)[C@@H]1Cc2ccccc2CN1)C(=O)Nc1ccc2c(c1)OCCO2,-21% (inactive),-29.4% (inactive)
CC1=CC(C)(C)Nc2ccc(OC(=O)C(C)N3C(=O)c4ccccc4C3=O)cc21 (centres undefined),-33.8% (inactive),20.7% (inactive)
C=CC(=O)NN(C)c1ncc(C(F)(F)F)cc1Cl,15.4% (inactive),7.42% (inactive)
Cc1cc(C(=O)COc2cccnc2[N+](=O)[O-])c(C)n1-c1ccccc1F,-54.6% (inactive),62.7% (active)
